Results filed as inconclusive are left out. The source made the active and inactive calls. The calls were made as follows: active = hit-call score of the fitted dose curve at least 0.9, where 1 is the maximum; inconclusive = response in the unintended direction; inactive = score below 0.9.

Chain of human Phosphodiesterase 4A1 (PDE4A1), PDE4A (gene 5141) (P27815 whole entry, looked up): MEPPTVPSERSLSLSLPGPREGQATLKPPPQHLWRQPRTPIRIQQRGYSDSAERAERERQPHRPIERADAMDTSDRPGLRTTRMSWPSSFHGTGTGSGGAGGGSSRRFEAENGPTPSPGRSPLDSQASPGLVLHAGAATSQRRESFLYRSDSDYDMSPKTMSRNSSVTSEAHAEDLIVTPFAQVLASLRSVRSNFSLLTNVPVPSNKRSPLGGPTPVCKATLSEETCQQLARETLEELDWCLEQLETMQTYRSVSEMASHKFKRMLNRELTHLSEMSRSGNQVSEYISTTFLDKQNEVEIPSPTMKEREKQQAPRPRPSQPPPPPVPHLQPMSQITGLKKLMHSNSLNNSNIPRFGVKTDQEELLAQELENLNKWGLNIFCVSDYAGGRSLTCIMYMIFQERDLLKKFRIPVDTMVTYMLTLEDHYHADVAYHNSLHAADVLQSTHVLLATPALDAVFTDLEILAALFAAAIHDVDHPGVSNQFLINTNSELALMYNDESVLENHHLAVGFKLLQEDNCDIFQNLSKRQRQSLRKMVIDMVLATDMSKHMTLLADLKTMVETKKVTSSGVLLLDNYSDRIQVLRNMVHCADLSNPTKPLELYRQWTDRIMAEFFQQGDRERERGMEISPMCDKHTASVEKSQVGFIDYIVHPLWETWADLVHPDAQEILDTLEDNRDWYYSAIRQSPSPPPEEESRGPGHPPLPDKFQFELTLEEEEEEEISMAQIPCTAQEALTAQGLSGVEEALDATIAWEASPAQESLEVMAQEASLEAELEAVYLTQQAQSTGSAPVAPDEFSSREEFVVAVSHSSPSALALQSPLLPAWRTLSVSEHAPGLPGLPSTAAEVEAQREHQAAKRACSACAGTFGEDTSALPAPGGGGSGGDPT

The assay has as its target human Phosphodiesterase 4A1 (PDE4A1), PDE4A (gene 5141) (UniProt P27815). In words: NVS_ENZ_hPDE4A1: NovaScreen (NVS) Enzymatic Assay for human Phosphodiesterase 4A1 (PDE4A1) (AID 2283191). The method, then:
NVS_ENZ_hPDE4A1 is a biochemical, single-readout assay that uses extracted gene-proteins in a cell-free assay. Measurements were taken 1 hour after chemical dosing in a 384-well plate.NVS_ENZ_hPDE4A1 is one of one assay component(s) measured or calculated from the NVS_ENZ_hPDE4A1 assay. It is designed to make measurements of enzyme activity, a form of enzyme reporter, as detected with fluorescence intensity signals by Fluorescence and electrophoretic mobility shift technology.Data from the assay component NVS_ENZ_hPDE4A1 was analyzed into 1 assay endpoint. This assay endpoint, NVS_ENZ_hPDE4A1, was analyzed in the positive analysis fitting direction relative to DMSO as the negative control and baseline of activity. Using a type of enzyme reporter, loss-of-signal activity can be used to understand changes in the enzymatic activity as they relate to the gene PDE4A. Furthermore, this assay endpoint can be referred to as a primary readout, because this assay has produced multiple assay endpoints where this one serves a enzymatic activity function. To generalize the intended target to other relatable targets, this assay endpoint is annotated to the esterase intended target family, where the subfamily is phosphodiesterase.
Binding assays used specific radioligands (tritiated, iodinated) with non-radioactive competitive displacement ligands in agonist or antagonist protocols (as indicated) and various reference compounds and inhibitors to titrate specific binding to receptors and transporters. Most enzyme assays (CYPs, kinases, phosphatases, proteases, HDACs) used recombinant protein and specific substrates (fluorescence mostly, some colorimetric and radioactive) and inhibitors, followed by a biochemical separation of substrate and product. All assays for the biochemical HTS were initially run in duplicate at a single concentration (10 uM for CYP450 assays and 25 uM for all others). Assay-chemical combinations meeting a pre-defined threshold (e.g., 30% inhibition and other criteria defined below) were then run in singleton concentration-response format with maximum concentration of 20 uM for CYPs and 50 uM for all others. Each assay was run with positive and negative controls, and concurrent controls on every plate. The follow-up (secondary) screen tested active chemical-pairs in concentration series, as well as a few additional assays not tested in the primary screen, some selected negative inactives, and several cases re-run in the concentration series for confirmatory purposes.
Take `COc1cccc(-c2ccc(/C=C\CN3CCCCCC3)cc2Cl)c1`: the compound was classed as inactive. The term AC50 denotes the concentration giving half of the maximal activity seen. Consider `Cn1c(=O)cc(Oc2ccc(F)cc2F)c2cnc(NCC(C)(C)O)nc21`, for which the AC50 is 914 nM (active). On to `O=C(O)c1cccc(Oc2ccccc2)c1`, for which the result was inactive. As for `Cc1ccc(N)cc1O`, the result was inactive. Take `COC(=O)CC(=O)OC`: the compound was called inactive. For `O=C(O)CC(O)C(=O)O` (stereo not given), the compound was called inactive.

In the case of `Cn1c(=O)c2c(ncn2C)n(C)c1=O`, the concentration at half-maximal activity (AC50) was 25000 nM (active). Take `COc1ccc(-n2nc(C(F)F)cc2-c2ccc(S(C)=O)cc2)cc1` (stereo not given): the AC50 was 2.29 nM (active). `CCCCCCc1ccc(O)cc1O`: the AC50 was 39200 nM (active). With `CC1(C)C(=O)N(Br)C(=O)N1Br`, the outcome was inactive. The same measure, in the same setting: with `C=CCCCCCCCCC(=O)O` the entry was “inactive”. In the case of `O=C(O)c1cccc(N(Cc2cccnc2)c2ccc(OC(F)F)c(OC(F)F)c2)c1`, the half-maximal activity concentration (AC50) is 4.37 nM (active). On to `CNS(=O)(=O)c1cc(C(=O)N2CCC(CCN3C4CCC3CC(n3c(C)nc5ccccc53)C4)(c3cccc(F)c3)CC2)c(Cl)cc1F` (stereo not given), for which the outcome was inactive. With `O=C(O)c1cc(N=Nc2ccc(S(=O)(=O)Nc3ccccn3)cc2)ccc1O`, the result was inactive.

`CC[C@H]1CC[C@H](NCc2cc3c(cc2OC)[C@H]2C[C@H]2C(=O)N3C)[C@H](c2ccccc2)N1`: the compound was called inactive.

The values are drawn from PubChem BioAssay (EPA / NIEHS).
